NIH3T3 tox: Cytotoxic Profiling in NIH 3T3 Cell Line of Diverse Libraries Using Quantitative High-Throughput Screening | NIH 3T3 viability, CellTiter-Glo ATP luminescence, 48-72 h | Potency, µM (highest dose often 96.7 µM), for the others: at the top dose activity change, negative = cytotoxicity, actives largely listed as inhibitors | actives 4.3% (n = 94,000) | AID 1345082, 2018; note: % is set by controls: 0 for no effect and ±100 for the full control effect; nearly all actives have a fitted effect of over 55% in size
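Cytotoxicity was measured by CellTiter-Glo ATP luminescence after 48 or 72 h compound exposure at 37 °C. Mouse NIH 3T3 fibroblasts were seeded at 400 cells/well and dosed by 23 nL pin transfer.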
GPT2 inh: Primary qHTS assay for inhibitors of Glutamate pyruvate transaminase 2 (GPT2); actives 0.25% (n = 100,000); AID 1671188, 2021; Recombinant GPT2, coupled pyruvate oxidase/HRP Amplex Red fluorescence; Alanine aminotransferase 2 (Homo sapiens), Q8TD30; Potency, µM (top dose mostly 57.7 µM), for the others: at the top dose activity change, negative = inhibition, actives largely listed as inhibitors; note: % is set by controls: 0 for no effect and ±100 for the full control effect; nearly all actives have a fitted effect of over 60% in size
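Recombinant GPT2 (10ng/uL) with 250uM a-KG and 2mM L-alanine, 30 min at room temperature, in HEPES pH 7.5 buffer. Pyruvate detected by pyruvate oxidase/HRP/Amplex Red fluorescence after 30 min in the dark; AOA (50uM) as positive control.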
HEK cytotox: Cytotoxic Profiling in HEK 293 Cell Line of Diverse Libraries Using Quantitative High-Throughput Screening | HEK 293 viability, ATP luminescence (CellTiter-Glo), 48-72 h | Potency, µM (titrated, usually from 115 µM), for inactives: at the highest dose activity change, negative = cytotoxicity, most hits filed as inhibitors | actives 6.6% (n = 94,000) | AID 1345083, 2018; note: % is set by controls: 0 for no effect and ±100 for the full control effect; nearly all actives have a fitted effect of over 60% in size
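HEK 293 cells seeded at 250 cells/well were exposed to compound for 48 or 72 hr at 37 degree Celsius. Viability taken as ATP content by CellTiter-Glo luminescence.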
FLuc inh: Firefly luciferase inhibition profiling of diverse chemical library using quantitative high-throughput screening; Potency, µM (titrated, usually from 115 µM), most hits filed as inhibitors; AID 1347043, 2019; purified P. pyralis luciferase, luminescence, biochemical; Luciferin 4-monooxygenase (Photinus pyralis), P08659; actives 2.5% (n = 76,000); note: % is set by controls: 0 for no effect and ±100 for the full control effect; nearly all actives have a fitted effect of over 65% in size
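Biochemical qHTS: compound (6-point titration) added to 10uM D-luciferin plus 10uM ATP in Tris acetate pH 7.5 buffer with Mg, Tween-20 and BSA, then purified enzyme at 10nM; light output imaged.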
hNpr1 antagonist: Natriuretic polypeptide receptor (hNpr1) antagonism - Primary qHTS | HEK293 hNpr1 GloSensor cGMP, ANP-stimulated luminescence | Potency, µM (doses to about 46.3 µM), for inactives: at the top dose activity change, negative = inhibition, hits mostly inhibitors | actives 1.6% (n = 76,000); calls by dose curve; note: % is set by controls: 0 for no effect and ±100 for the full control effect; nearly all actives have a fitted effect of over 60% in size
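HEK293 cells stably expressing human Npr1 and cGMP GloSensor pGS-40F, loaded 2 h with 2% GloSensor reagent, given compound 30 min at room temperature. Luminescence read before and 20 min after 0.1 nM hNppA.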
NPR1 antag cnf: Natriuretic polypeptide receptor (hNpr1) antagonism - Confirmation; Potency, µM (highest dose often 57.6 µM), for inactives: at the top dose activity change, negative = inhibition, hits mostly inhibitors; actives 76% (n = 1,400); shares compounds with hNpr1 antagonist; HEK293 hNpr1 cGMP GloSensor luminescence, ANP-stimulated; calls by dose curve; note: nearly all actives have a fitted effect of over 70% in size
Npr2 selectivity: Natriuretic polypeptide receptor (hNpr2) antagonism - Subtype selectivity assay. Potency, µM (highest dose often 57.6 µM), for the others: at the top dose activity change, negative = inhibition, usual class: inhibitors. shares compounds with hNpr1 antagonist. AID 1347046, 2019. HEK293 hNpr2 GloSensor cGMP luminescence, CNP-stimulated. actives 67% (n = 1,400); calls by dose curve; note: nearly all actives have a fitted effect of over 70% in size
Target sequence (P20594 whole entry, looked up): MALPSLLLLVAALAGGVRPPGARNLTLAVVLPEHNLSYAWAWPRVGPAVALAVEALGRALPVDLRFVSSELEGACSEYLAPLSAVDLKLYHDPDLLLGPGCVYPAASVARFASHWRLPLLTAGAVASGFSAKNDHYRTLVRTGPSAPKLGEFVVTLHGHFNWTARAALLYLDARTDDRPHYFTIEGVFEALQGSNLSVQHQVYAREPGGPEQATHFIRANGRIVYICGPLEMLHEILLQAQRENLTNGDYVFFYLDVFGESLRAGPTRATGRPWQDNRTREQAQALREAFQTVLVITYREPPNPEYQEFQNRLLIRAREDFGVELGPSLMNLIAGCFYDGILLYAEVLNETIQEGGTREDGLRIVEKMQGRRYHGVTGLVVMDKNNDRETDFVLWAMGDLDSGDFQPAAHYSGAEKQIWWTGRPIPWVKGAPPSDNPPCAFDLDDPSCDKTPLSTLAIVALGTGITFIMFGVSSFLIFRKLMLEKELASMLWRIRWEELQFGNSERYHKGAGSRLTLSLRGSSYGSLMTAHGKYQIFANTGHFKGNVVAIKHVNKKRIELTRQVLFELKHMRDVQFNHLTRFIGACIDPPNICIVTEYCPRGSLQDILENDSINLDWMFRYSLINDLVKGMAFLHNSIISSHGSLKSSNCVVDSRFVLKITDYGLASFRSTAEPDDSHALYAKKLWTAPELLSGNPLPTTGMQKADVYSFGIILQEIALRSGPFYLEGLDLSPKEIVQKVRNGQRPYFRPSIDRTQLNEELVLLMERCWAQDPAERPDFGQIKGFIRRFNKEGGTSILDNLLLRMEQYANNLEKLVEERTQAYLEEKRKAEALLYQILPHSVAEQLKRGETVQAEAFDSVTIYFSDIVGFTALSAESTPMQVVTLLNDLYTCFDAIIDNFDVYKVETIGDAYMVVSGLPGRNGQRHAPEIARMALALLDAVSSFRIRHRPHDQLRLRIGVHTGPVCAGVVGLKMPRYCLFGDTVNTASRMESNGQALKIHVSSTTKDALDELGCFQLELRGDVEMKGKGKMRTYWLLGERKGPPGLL
FLuc counter: Natriuretic polypeptide receptor (hNpr1) antagonism - Confirmation firefly luciferase (FLuc) inhibition counterscreen | shares compounds with hNpr1 antagonist | purified FLuc enzyme, luminescence, Km substrate | Potency, µM (series often up to 57.6 µM), for the others: at the top dose activity change, negative = inhibition, actives largely listed as inhibitors | actives 0.7% (n = 1,400); note: 0% is about no effect
GloSensor ctrl: Natriuretic polypeptide receptor (hNpr1) antagonism - Counterscreen GloSensor control cell line | shares compounds with hNpr1 antagonist | HEK293 GloSensor cGMP, SNP-stimulated, luminescence | Potency, µM (doses to about 57.6 µM), for the others: top-dose activity change, negative = inhibition, hits mostly inhibitors | actives 69% (n = 1,400) | AID 1347051, 2019; calls by dose curve; note: % is set by controls: 0 for no effect and ±100 for the full control effect; nearly all actives have a fitted effect of over 70% in size
Numbers without * were called inactive; i = inactive; ? = inconclusive; · = no result shown; [ ] = another dose, or the depositor's remark. Sampled rows, rich in hits. Any-hit rate of the full collection: about 10%. Unless noted, calls come from the whole dose curve; as a rule, active = well fitted curve in the direction sought with a large enough effect; inconclusive = small, poorly fitted or top-dose-only effect, or another doubt; inactive = no such curve, though single readings can be large; an effect the other way counts as inactive or inconclusive. Potency is the fitted concentration of half-maximal effect.

SMILES	NIH3T3 tox	GPT2 inh	HEK cytotox	FLuc inh	hNpr1 antagonist	NPR1 antag cnf	Npr2 selectivity	FLuc counter	GloSensor ctrl
COc1ccc(CN2C[C@H]3CN(Cc4ccc5c(c4)OCCO5)CCN3C2=O)cc1	?	4.9%[88.5 µM]	?	i	10µM*	14µM*	15.7µM*	-14.1%[86.2 µM]	14µM*
COc1cc2c(cc1OC)C(CNC(=O)CC(C)C)N(C(=O)Nc1ccccc1)CC2 (stereo unspecified)	-0.9%	i	-0.8%	i	1.4%	·	·	·	·
COc1ccccc1CN1CCc2nc(C(=O)Nc3cccc(C(F)(F)F)c3)oc2CC1	28.2µM*	?	31.6µM*	i	?	21.7µM*	24.3µM*	-7.8%	24.3µM*
COCCOc1ccc2c(n1)CCN(C(=O)Cc1ccc(F)cc1)C2	-6.0%	i	-11.1%	i	-1.5%	·	·	·	·
Cn1ccc2c(C(=O)NCCc3cnc[nH]3)nc(-c3cccc(CO)c3)cc21	?	-4.8%[88.5 µM]	?	i	-8.6%[70.6 µM]	·	·	·	·
O=C(Cc1cccc(F)c1)N1CCC(Cc2nncn2CC2CC2)C1 (stereo unspecified)	?	-8.4%	-1.2%	·	·	·	·	·	·
COCCN1C[C@@H]2[C@H](c3ccccc31)[C@@H](CO)[C@@H](c1ccccc1)N2C(=O)COC(C)=O	?	·	-23.8%	·	·	·	·	·	·
OCC1CN(c2ncccn2)CC12CCN(Cc1ccsc1)CC2 (stereo unspecified)	1.1%	3.8%	-9.6%	i	1.5%	·	·	·	·
O=C1CN(Cc2ccc(-c3cnc4c(OCc5ccccc5)nccn34)cc2)CCN1	?	i	?	?	?	·	·	·	·
O=C(CC1CCCCC1)N1CCC(n2cc(-c3nc(-c4ccccc4)no3)nn2)CC1	?	i	28.2µM*	i	11.2µM*	24.3µM*	21.7µM*	-2.2%	21.7µM*
CN1CCCC2(C1)CN(Cc1cccnc1)c1ccc(C(=O)NCc3cccs3)cc12 (stereo unspecified)	?	3.5%[88.5 µM]	?	i	6.1%[70.6 µM]	·	·	·	·
COc1ccc(CC(=O)N2CCC(Cc3nc(-c4ccccc4)no3)CC2)cc1Cl	35.5µM*	i	?	i	12.6µM*	24.3µM*	27.3µM*	1.9%	24.3µM*
O=C(NCc1ccccc1Cl)c1nc2sccn2c1-c1ccncc1	?	i	?	·	·	·	·	·	·
COCC(=O)NC1CCN(c2nccc(Nc3ccccc3Cl)n2)CC1	?	1.2%	?	·	·	·	·	·	·
Cn1ccc2c(C(=O)NCCc3cnc[nH]3)nc(-c3ccccc3)cc21	?	-5.7%[88.5 µM]	?	?	-12.4%[70.6 µM]	·	·	·	·
COCCCn1c(=O)c(C(=O)NCCCc2ccccc2)nc2cccnc21	-14.7%	i	3.8%	·	·	·	·	·	·
O=C1CO[C@H]2CCN(Cc3cccs3)CC[C@@H]2N1c1ccccc1	?	i	?	i	-12.0%[70.6 µM]	·	·	·	·
CN(C)C(=O)N(C)C1CCc2ccccc2C1 (stereo unspecified)	-26.1%[138 µM]	-4.2%[88.5 µM]	-7.8%[172 µM]	i	4.3%[70.6 µM]	·	·	·	·
O=C(CC1CCCC1)N1CCC(Cc2nc(-c3ccc(F)cc3)no2)CC1	?	i	?	i	2.24µM*	2.17µM*	3.06µM*	3.3%	3.06µM*
COc1ccc(C2(C(=O)NC3CCCc4c3[nH]c3ccccc43)CCOCC2)cc1 (stereo unspecified)	39.8µM*	-6.7%	?	i	?	21.7µM*	15.3µM*	-0.9%	-4.8%
O=C(N[C@H]1CO[C@H]2[C@@H]1OC[C@@H]2Nc1nccc(-c2ccc(-c3ccccc3)cc2)n1)C1CCCCC1	?	-14.4%	?	i	?	27.3µM*	?	0.8%	21.7µM*
Cc1ncnc(N2CCC(CO)(Cc3ccccc3C(F)(F)F)CC2)c1C	?	2.9%	39.8µM*	i	11.2µM*	24.3µM*	24.3µM*	2.1%	19.3µM*
O=C(C1CC(=O)N(c2n[nH]c3ccccc23)C1)N1CCC(c2noc3cc(F)ccc23)CC1 (stereo unspecified)	14.1µM*	i	12.6µM*	i	?	27.3µM*	?	-3.1%	27.3µM*
NC(=O)Cc1c[nH]c2ncc(-c3ccccc3Oc3ccccc3)cc12	?	-3.1%[88.5 µM]	?	i	25.1µM*	35.3µM*	35.3µM*	-1.2%[86.2 µM]	19.8µM*
CC(C)c1ccc(CC(=O)N2CCCc3ncc(C(=O)Nc4cccc(Cl)c4)cc32)cc1	?	3.0%	25.1µM*	i	11.2µM*	15.3µM*	17.2µM*	0.1%	21.7µM*
Cc1noc(-c2ccc(OC(F)(F)F)cc2)c1C(=O)NCCc1ccc(F)cc1	-25.9%	i	?	i	-2.9%	·	·	·	·
Cc1cccc(CC(=O)N2CCCCC2c2noc(COc3ccc(F)cc3)n2)c1 (stereo unspecified)	?	i	?	i	?	·	·	·	·
COc1ccc(C(=O)N2CCN(c3cc(-c4cccs4)[nH]n3)CC2)c(C)c1	?	i	50.1µM*	i	11.2µM*	19.3µM*	19.3µM*	0.4%	15.3µM*

Screening results deposited in PubChem BioAssay by National Center for Advancing Translational Sciences (NCATS).
